Article PMC4336329 (PLoS ONE, 2015)
Screen size: about 310,000 compounds; about 14,000 (4.5%) showed an effect of 50% or more. Effects have a minus sign here. The full list was thinned out, with strong results kept by preference.

Each compound was assayed against human ether-à-go-go-related gene (hERG) potassium channel (human, UniProt Q12809) (assay: primary screen, population patch clamp on CHO cells stably expressing hERG; higher = less effect of the substance).
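Also: peak tail current of the secondary pulse compared with the same well before compound.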

Chain of human ether-à-go-go-related gene (hERG) potassium channel (Q12809 whole entry, looked up): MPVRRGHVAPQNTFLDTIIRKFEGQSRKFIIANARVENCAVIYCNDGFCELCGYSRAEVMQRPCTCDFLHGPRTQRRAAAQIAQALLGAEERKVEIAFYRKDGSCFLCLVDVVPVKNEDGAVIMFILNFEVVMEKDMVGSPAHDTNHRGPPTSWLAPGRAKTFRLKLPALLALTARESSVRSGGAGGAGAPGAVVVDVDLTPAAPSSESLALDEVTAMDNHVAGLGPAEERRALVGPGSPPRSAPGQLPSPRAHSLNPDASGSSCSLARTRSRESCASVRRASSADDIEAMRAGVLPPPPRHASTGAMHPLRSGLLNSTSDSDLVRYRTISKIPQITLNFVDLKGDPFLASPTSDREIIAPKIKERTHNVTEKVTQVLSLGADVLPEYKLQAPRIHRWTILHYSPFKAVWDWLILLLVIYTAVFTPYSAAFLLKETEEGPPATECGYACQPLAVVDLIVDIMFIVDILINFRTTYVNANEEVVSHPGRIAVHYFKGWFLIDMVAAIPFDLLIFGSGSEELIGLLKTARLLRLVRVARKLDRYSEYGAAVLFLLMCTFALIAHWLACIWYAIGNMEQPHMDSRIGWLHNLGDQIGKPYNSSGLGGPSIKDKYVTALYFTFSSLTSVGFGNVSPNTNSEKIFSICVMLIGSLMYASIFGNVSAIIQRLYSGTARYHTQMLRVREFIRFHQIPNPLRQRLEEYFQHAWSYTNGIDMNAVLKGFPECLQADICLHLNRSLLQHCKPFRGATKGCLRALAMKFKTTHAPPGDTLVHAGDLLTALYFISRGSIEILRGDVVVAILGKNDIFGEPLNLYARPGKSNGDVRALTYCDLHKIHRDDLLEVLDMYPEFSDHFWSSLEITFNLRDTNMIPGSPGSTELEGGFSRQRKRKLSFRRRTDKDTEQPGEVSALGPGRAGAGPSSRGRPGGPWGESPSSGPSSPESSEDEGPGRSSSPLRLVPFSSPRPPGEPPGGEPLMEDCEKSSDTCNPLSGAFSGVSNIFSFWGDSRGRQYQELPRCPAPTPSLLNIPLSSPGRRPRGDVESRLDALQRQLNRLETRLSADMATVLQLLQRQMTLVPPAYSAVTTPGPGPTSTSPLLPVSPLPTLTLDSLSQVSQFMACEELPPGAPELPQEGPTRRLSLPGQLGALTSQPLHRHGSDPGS

Structure (SMILES)	hERG current change (%, negative = inhibition) at 10uM [%]
CCNc1nc(NC(C)C)nc(N(C#N)CCOc2ccccc2)n1	-26
CC(C)(C)C(=O)CNS(=O)(=O)c1ccc(S(=O)(=O)NC2CC2)cc1	12.3
CCOC(=O)CC(=O)Nc1ccc(Br)cc1C(=O)O	-11.3
Nc1ccc(-c2cnc3ccccc3n2)cc1	0.217
COc1ccc(C(CCNC(C)c2ccccc2)c2ccc(F)cc2)cc1 (stereo not drawn)	-54.6
CSc1ccc(CN2CCN(S(=O)(=O)Cc3ccccc3)CC2)cc1	1.28
CC(Oc1ccc(Br)cc1)C(=O)NCC(C)(C)N1CCOCC1 (stereo not drawn)	-26
CC(=O)n1cc(/C=N/NC(N)=S)c2ccccc21	-18.4
Nc1cc(Cl)ccc1N1CCOCC1	-1.57
CC12CCC(=O)N1C(C(=O)NNC(=O)c1ccc(Br)cc1)CS2 (stereo not drawn)	-8.4
Cc1cccc(C(=O)NC2CCN(S(=O)(=O)c3ccccc3)CC2)c1	3.41
O=C(CCN1C(=O)/C(=C/c2ccccc2F)SC1=S)NCCc1ccc(O)cc1	14.1
CCN(CC)S(=O)(=O)c1cccc(NC(=O)COc2ccc(C#N)cc2OC)c1	-72.4
CC1CCN(CCCn2c(SCC(=O)Nc3ccccc3Cl)nc3ccccc3c2=O)CC1	-70.8
CCCc1cnc(N2CCN(C(=O)c3c(-c4ccccc4)noc3C)CC2)nc1	-24.5
COc1ccc2c(c1)c(C(=O)CN1CCC3(CC1)OCCO3)c(C)n2Cc1ccccc1	-53
CCN(CC)c1nc(N2CCN(CCO)CC2)nc2ccccc12.Cl	-27.8
CN1CCN(C(=O)C23CCC(C)(c4nc5ccccc5nc42)C3(C)C)CC1 (stereo not drawn)	-53.3
O=C(O)c1ccc(-c2ccc(OS(=O)(=O)c3ccccc3F)cc2)cc1	9.84
Cc1cccc(Cl)c1NC(=S)NCCc1ccccn1	11.9
CCOC(=O)N1CCN(S(=O)(=O)c2cc(Cl)c(OC)cc2Cl)CC1	4.96

Structure (SMILES)	hERG current change (%, negative = inhibition) at 10uM [%]
CCN(CCCNC(=O)C1CCC(=O)N1Cc1ccc(C)cc1)c1cccc(C)c1 (stereo not drawn)	-24.9
COc1cc(CNCCN2CCOCC2)ccc1OCc1cccc(Cl)c1.Cl	-63.2
Cc1nn(C)c(C)c1/C=N/NC(=O)c1csc2ccccc12	-2.45
CC(=O)N1CCc2cc(Br)cc(S(=O)(=O)NCc3ccc(Cl)cc3)c21	-58.6
NS(=O)(=O)c1cccc(NC(=O)COC(=O)CNC(=O)c2ccc(-c3ccccc3)cc2)c1	5.77
Cc1ccccc1CNC(=O)C1CCN(c2nnc(N3CCCC3=O)s2)CC1	19.3
Brc1ccc(-c2csc3[n+]2CCCCC3)cc1.[Br-]	-6.25
Cc1cccc(NC(=S)N(CCN2CCOCC2)Cc2cc3cc4c(cc3[nH]c2=O)OCCO4)c1	-3.3
CN(Cc1ccccc1)CC(O)COc1ccc(CNCc2nccn2C)cc1 (stereo not drawn)	-72.5
COc1ccc(Nc2c3c(nc4ccc(C)cc24)CCC3)cc1.Cl	-78.3
COc1ccc(-n2nc(C(=O)N3CCC(C#N)CC3)c3c4ccccc4n(C)c3c2=O)cc1	-55.5
CN(C)CCCn1c(=O)n(Cc2ccccc2)c(=O)c2c3c(sc21)CCCCC3	-58.9
CCc1nc(SCC(=O)NCCc2ccccc2)n[nH]1	-3.42
Cl.Fc1ccc2c(c1)nnn2C1CCN(Cc2nnnn2C2CCCCC2)CC1	-38.1
CSc1ccc(/C=N\Nc2nncn2N)cc1.Cl	10.9
O=C(N/N=C/c1coc2ccccc2c1=O)c1cccc([N+](=O)[O-])c1	26.8
O=C(Nc1cccc(Cl)c1N1CCOCC1)c1ccc([N+](=O)[O-])o1	2.67
O=C(Nc1nccs1)c1ccc(COc2ccccc2Br)o1	-6.85
CCN1C(=O)C(CC(=O)Nc2ccc(F)cc2)N(CCc2ccc(OC)cc2)C1=S (stereo not drawn)	-0.637
CCOC(=O)C1(Cc2ccccc2)CCCN(CCCn2cccn2)C1 (stereo not drawn)	-14.2
COc1cc(C(=O)N/N=C/c2ccc(OC(=O)c3ccccc3Cl)cc2)ccc1O	-10.5

Structure (SMILES)	hERG current change (%, negative = inhibition) at 10uM [%]
O=C(CCCC(=O)N(CC(=O)NC1CCCCC1)Cc1ccc2c(c1)OCO2)Nc1ccccn1	-54.3
CC(=O)c1c(C)[nH]c(C(=O)COc2cc(C)ccc2C(C)C)c1C	14.1
COc1ccc(-c2nc(NC(=O)CSCCO)sc2C)cc1	-4.57
CCOC(=O)N1CCC(N2CCN(S(=O)(=O)c3ccc(C)cc3)CC2)CC1.O=C(O)C(=O)O	-19.1
CC(=O)Nc1ccc([N+](=O)[O-])cn1	24.4
O=C(NCCS(=O)(=O)N1CCN(c2ccccc2F)CC1)c1cc(=O)c2ccccc2o1	15
O=C(O)CSc1nnc(Nc2ccccc2)n1-c1ccccc1	18.6
CN1C(=O)C(C)(C)c2cc(S(=O)(=O)N3CCCC(C(=O)Nc4ccc(Cl)cc4)C3)ccc21 (stereo not drawn)	-9.27
CN1CCN(c2ccc(NC(=O)c3ccc(-c4ccc(Cl)cc4)o3)cc2)CC1	11.5
Cc1cccc(N2CCN(C(C)C(=O)N3CCc4ccccc43)CC2)c1C (stereo not drawn)	17
O=C(c1ccco1)N1CCN(S(=O)(=O)/C=C/c2ccccc2)CC1	-38.3
COc1ccccc1N1CCN(CC(O)COc2ccc3c(c2)OCO3)CC1.Cl (stereo not drawn)	-33.7
CCOC(=O)CSc1nc2c(c(=O)n1-c1ccc(OC)cc1)SCC2	-9.55
COc1cc2c(cc1OC)C1(CCCC1)CNC2C.Cl (stereo not drawn)	-3.04
O=C(Nc1ncc(Br)s1)C1CCCN1S(=O)(=O)c1cccc2cccnc12 (stereo not drawn)	-3.36
Cc1ccc(NC(=O)CCNS(=O)(=O)c2ccccc2)c(C(=O)c2ccccc2)c1	-20.4
O=C(CCN1CCN(C(c2ccccc2)c2ccccc2)CC1)N/N=C/c1ccc(O)cc1	-54.8
CC(CC(=O)N(C)c1c(N)n(Cc2ccccc2)c(=O)[nH]c1=O)c1ccccc1 (stereo not drawn)	-23.3
CCCCCCCNC(=O)C1(CC2CC(c3cccc(Br)c3)=NO2)CCN(C(=O)c2cc(OCC)c(OCC)c(OCC)c2)CC1 (stereo not drawn)	4.79
O=C(NC(=S)Nc1cc(C(F)(F)F)ccc1N1CCOCC1)c1ccco1	3.6
O=C(CN1CCN(c2ccccc2F)CC1)NCc1ccc(Cl)cc1	-19.1
